In PubChem BioAssay (NCATS):
Results filed as inconclusive are left out. Active and inactive are the calls of the source. The call rests on the fitted dose curve; in most records, active means well fitted curve in the direction sought with a large enough effect; inconclusive means small, poorly fitted or top-dose-only effect, or another doubt; inactive means no such curve, though single readings can be large; an effect the other way counts as inactive or inconclusive.

Tests used:
[1] = target: Aldehyde dehydrogenase, mitochondrial (Homo sapiens) (UniProt P05091); assay: qHTS for Inhibitors of the Aldehyde Dehydrogenase Family (ALDH2) Primary screen (AID 2061308);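 further: plate controls were vehicle for no effect and reference inhibitor for full effect; nearly all actives have a fitted effect of over 55% in size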
[2] = target: Retinaldehyde dehydrogenase 3 (Homo sapiens) (UniProt P47895); assay: qHTS for Inhibitors of the Aldehyde Dehydrogenase Family (ALDH1A3) Validation screen (AID 2061312); further: on the % scale 0 is the no-effect control and ±100 the full control effect; nearly all actives have a fitted effect of over 45% in size
[3] = target: Retinaldehyde dehydrogenase 3 (Homo sapiens) (UniProt P47895); assay: qHTS for Inhibitors of the Aldehyde Dehydrogenase Family (ALDH1A3) Primary screen (AID 2061315);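 further: plate controls were DMSO vehicle for no effect and reference inhibitor for full effect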
[4] = BET inhibitor-based combinations targeting novel dependencies in MECOM-rearranged (r) AML: SET-2 cell line (AID 2202231); conditions: SET-2 AML cells viability, CellTiter-Glo luminescence, 48 h; viability: stronger effect = lower value, concentration not given here; further: nearly all actives have a fitted effect of over 35% in size; further: potency means the concentration at half of the fitted maximal effect;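 on viability: plate controls were DMSO treated cells for no effect and wells without cells for full effect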
Method in brief: (§1)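 Here, 11-point titrations of each agent were applied to 500 seeded cells and incubated 48 hr; CellTiter-Glo signal, scaled against DMSO and empty wells, was integrated as AUC, then Z-scored within the individual line.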

[5] = BET inhibitor-based combinations targeting novel dependencies in MECOM-rearranged (r) AML: HNT-34 cell line (AID 2202234); further: nearly all actives have a fitted effect of over 35% in size; further: potency means the concentration at half of the fitted maximal effect
Method in brief: (§2)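 Normalized to DMSO and empty-well controls, the luminescence data from CellTiter-Glo after 48 hr drug exposure were fitted across 11 concentrations. Reported metrics are area under the dose-response curve and its Z-transformed form.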

[6] = BET inhibitor-based combinations targeting novel dependencies in MECOM-rearranged (r) AML: UCSD-AML1 cell line (AID 2202235); further: nearly all actives have a fitted effect of over 40% in size; further: potency means the concentration at half of the fitted maximal effect
Method in brief: as §2

[7] = BET inhibitor-based combinations targeting novel dependencies in MECOM-rearranged (r) AML: AML-191 cell line (AID 2202236; further: nearly all actives have a fitted effect of over 35% in size; further: potency means the concentration at half of the fitted maximal effect)
Method in brief: as §1

[8] = BET inhibitor-based combinations targeting novel dependencies in MECOM-rearranged (r) AML: MV-4-11 cell line (AID 2202233); further: nearly all actives have a fitted effect of over 45% in size; further: potency means the concentration at half of the fitted maximal effect
Method in brief: as §2

[9] = BET inhibitor-based combinations targeting novel dependencies in MECOM-rearranged (r) AML: AML-194 cell line (AID 2202237; further: nearly all actives have a fitted effect of over 40% in size; further: potency means the concentration at half of the fitted maximal effect)
Method in brief: as §1

[10] = BET inhibitor-based combinations targeting novel dependencies in MECOM-rearranged (r) AML: OCI-AML3 cell line (AID 2202232); conditions: Potency: OCI-AML3 viability; further: potency means the concentration at half of the fitted maximal effect; nearly all actives have a fitted effect of over 35% in size
Method in brief: as §1

COC(=O)CC1CC(c2ccc(O)cc2)=NO1 (stereo not drawn)
inactive: Potency [1] | Potency [2] | Potency [3]

CCN(c1cc(-c2ccc(CN3CCOCC3)cc2)cc(C(=O)NCc2c(C)cc(C)[nH]c2=O)c1C)C1CCOCC1
inactive: Potency [1] | Potency [2] | Potency [3] | viability [4] 94.8% | Potency [5] | Potency [6] | Potency [7]

COc1c(C)cnc(Cn2cc(C#CCC(C)(C)O)c3c(Cl)nc(N)nc32)c1C
inactive: Potency [1] | Potency [2] | Potency [3]

CCOc1cc(CC(=O)NC(CC(C)C)c2ccccc2N2CCCCC2)ccc1C(=O)O (stereo not drawn)
inactive: Potency [1] | Potency [2] | Potency [3]

Cc1onc(-c2ccccc2Cl)c1C(=O)N(C)c1ccc(Cl)cc1
inactive: Potency [1] | Potency [2] | Potency [3]

Cc1ccc2nc(NC(=O)CSc3nc4c(c(=O)n3-c3ccccc3)SCC4)sc2c1
inactive: Potency [1] | Potency [2] | Potency [3] | viability [4] 114% | Potency [8] | Potency [5] | Potency [6] | Potency [7] | Potency [9]

C=C[C@H]1[C@H](O[C@@H]2O[C@H](CO)[C@@H](O)[C@H](O)[C@H]2O)OC=C(C(=O)OC)[C@H]1C[C@@H]1c2cc(O)c(O)cc2CCN1C(C)=O
inactive: Potency [1] | Potency [3]

O=C(N[C@@H]1CC[C@@H](c2cccc(F)c2F)CN(CC(F)(F)F)C1=O)N1CCC(n2c(=O)[nH]c3ncccc32)CC1
inactive: Potency [1] | Potency [2] | Potency [3]

COc1ccc(C2CC(c3ccccc3)=NN2c2ccc(S(N)(=O)=O)cc2)cc1 (stereo not drawn)
inactive: Potency [1] | Potency [2] | Potency [3] | viability [4] 112% | Potency [6] | Potency [7] | Potency [9]

COc1cccc(-c2cc(F)ccc2C2Cc3nc(N)nc(C)c3C(=O)N2)n1 (stereo not drawn)
inactive: Potency [1] | Potency [2] | Potency [3]
active: Potency [4] 74.2 nM | Potency [10] 66.1 nM | Potency [8] 41.7 nM | Potency [5] 132 nM | Potency [6] 105 nM | Potency [7] 93.4 nM | Potency [9] 93.4 nM

O=C(OC(C(F)(F)F)C(F)(F)F)N1CCN(Cc2cccc(Oc3ccccc3)c2)CC1
inactive: Potency [1] | Potency [2] | Potency [3]

O=C(NCCCN1CCC2(CC1)OCc1ccccc12)[C@H]1CCCN1Cc1ccccc1
inactive: Potency [1] | Potency [2] | Potency [3]

OC(c1ccc(-c2ccc(CN3CCN(Cc4ccncc4)CC3)cc2)c(F)c1)(C(F)(F)F)C(F)(F)F
inactive: Potency [1] | Potency [2] | Potency [3] | viability [4] 101% | Potency [5] | Potency [6] | Potency [9]
active: Potency [8] 8330 nM | Potency [7] 9340 nM

CC(C)(C[C@@](O)(Cc1cc2ccncc2[nH]1)C(F)(F)F)c1cc(F)ccc1O
inactive: Potency [1] | Potency [2] | Potency [3]

CCOc1ccc(-n2c([C@@H](C)N(Cc3cccnc3)C(=O)Cc3ccc(OC(F)(F)F)cc3)nc3ncccc3c2=O)cc1
inactive: Potency [1] | Potency [2] | Potency [3]

CCCc1cc(C)[nH]c(=O)c1CNC(=O)c1cc(-c2ccnc(N3CCN(C)CC3)c2)cc2c1cnn2C(C)C
active: Potency [8] 23500 nM
inactive: Potency [1] | Potency [2] | Potency [3]

C[C@H](NC(=O)Cc1cc(F)cc(F)c1)C(=O)N[C@@H]1C(=O)N(C)c2ccccc2-c2ccccc21
inactive: Potency [1] | Potency [2] | Potency [3] | viability [4] 121% | Potency [8] | Potency [5] | Potency [6] | Potency [7] | Potency [9]

FC(F)(F)c1cc(C(F)(F)F)c2ccc3nc(-c4nnco4)cn3c2n1
inactive: Potency [1] | Potency [2] | Potency [3]

CCc1nc(-c2cccc(C)c2)c(-c2ccnc(NC(=O)c3ccccc3)c2)s1
inactive: Potency [1] | Potency [2] | Potency [3]
active: Potency [10] 9.3 nM | Potency [8] 10500 nM

CCN1CCC[C@@H]1CNC(=O)c1ccc2c(c1)NC(=O)c1cccc(C)c1S2
inactive: Potency [1] | Potency [3]

C[C@H](NC(=O)CCc1nc2ccccc2c(=O)[nH]1)c1ccccc1
inactive: Potency [1] | Potency [3]

C[C@@H]1C[C@@H](O)[C@@]2(CO)C(CO)=CCC[C@@H]2[C@@]12C[C@@H](c1ccoc1)OC2=O
inactive: Potency [1] | Potency [3]
